For orientation: AC50 means the midpoint of the concentration-response curve, whichever way the signal moves.

Values joined by “and” are separate entries in the source; they are usually repeats but may differ in a detail not shown here. Equal values may be shown once. A structure can be active in one record and inactive in another. Active and inactive are the calls of the source. The calls were made as follows: active = hit-call score of the fitted dose curve at least 0.9, where 1 is the maximum; inactive = score below 0.9.

This test in a line: CCTE_Shafer_MEA_acute_per_network_burst_electrodes_number_mean: CCTE's Neural Acute Assay for Mean Number of Electrodes in a Network Burst, Shafer Lab (AID 2284021).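 Also: curves fitted for decreases only so hits reduce electrodes per burst.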 The protocol: CCTE_Shafer_MEA_acute assay is conducted using Axion Biosystems 48 well microelectrode array (MEA) plates and Maestro recording system. Each well of the MEA plate contains a grid of 16 microelectrodes embedded in the culture surface. Electrically active cells, such as neurons, can be cultured over the electrodes, and electrical activity in these cells can be recorded extracellularly. The spontaneous firing of neurons is captured from each electrode on a microsecond timescale providing both temporally and spatially precise data. […] The CCTE_Shafer_MEA_acute assay uses primary cultures of rat cortical neurons. As these cultures mature over time, neural networks develop functional activity and form cohesive networks in which electrical activity can be highly coordinated. Baseline 40-minute recordings are made on days post-plating 13 or 15, followed by a secondary 40-minute recording after chemical exposure.CCTE_Shafer_MEA_acute_per_network_burst_electrodes_number_mean is a component of the CCTE_Shafer_MEA_acute assay. It measures the average number of electrodes with activity during a network burst (a temporally-clustered group of action potential firing across multiple electrodes) in a recording in a microelectrode array (MEA) using Axion Biosystems Maestro 768 channel amplifier with the AxIS adaptive spike detector. The recordings before and after chemical treatment are used to calculate a percent change in the mean number of electrodes participating in network bursts in each well.Data from the assay component CCTE_Shafer_MEA_acute_per_network_burst_electrodes_number_mean was analyzed into 1 assay endpoint. This assay endpoint, CCTE_Shafer_MEA_acute_per_network_burst_electrodes_number_mean, was analyzed in the negative analysis fitting direction relative to DMSO as the negative control and baseline of activity. Using a type of functional reporter, gain or loss-of-signal activity can be used to understand electrical activity.
Spontaneous activity in the cortical cultures was recorded using an Axion Biosystems Maestro 768 channel amplifier and Axion Integrated Studios (AxIS) v1.8 (or later) software. The amplifier recorded from all channels simultaneously (gain = 1200 x; sampling rate = 12.5 kHz/channel): raw signals were filtered with a Butterworth band-pass filter (300-5000 Hz), which filters out slower local field potentials leaving only fast potentials, i.e., "spikes", arising from extracellular currents associated with action potentials (Pine 2006; Wheeler and Nam 2011). On-line spike detection of filtered signals was conducted with the AxIS adaptive spike detector, using a threshold of 8x the root mean squared (rms) noise on each channel. Any electrodes with rms noise levels greater than 5 uV were grounded (e.g., no data were recorded). Once grounded, an electrode was grounded for the duration of the experiment. All recordings were conducted at 37 C. Wells were deemed usable if on the day of the exposure >/= 10 electrodes were active (defined as >/= 5 spikes/min). On DIV 13 or 15, a minimum of three wells from one cortical culture preparation were treated with each compound (0.03-40 uM). Prior to recording baseline activity, each mwMEA plate was placed in the Maestro at 37 C and allowed to sit for 20 min while firing rates stabilized. Baseline activity (40 min) was recorded before the addition of each compound. An additional 40 min of spontaneous activity was recorded in the presence of each compound. Changes in network parameters relative to baseline were assessed following compound treatment.
In the case of `CCCN(CCC)c1c([N+](=O)[O-])cc(C(F)(F)F)cc1[N+](=O)[O-]`, the concentration at half-maximal activity (AC50) is 8.36 µM (active).

As for `O=C(O)CCCOc1ccc(Cl)cc1Cl`, the outcome was inactive.

Turning to `Clc1ccccc1-c1nnc(-c2ccccc2Cl)nn1`, the call was inactive. The same measure, in the same setting: then `N#CN`, with “inactive”; and `C[C@H]1[C@H](c2ccc(Cl)cc2)SC(=O)N1C(=O)NC1CCCCC1`, with “inactive”.

As to `O=S(=O)(O)C(F)(F)C(F)(F)C(F)(F)C(F)(F)C(F)(F)C(F)(F)C(F)(F)C(F)(F)F`, the compound was classed as inactive.

With `CNC(=O)/C=C(\C)OP(=O)(OC)OC`, the compound was classed as inactive. On the same count and under the same terms, then `O=[N+]([O-])/N=C1\NCCN1Cc1ccc(Cl)nc1`, with “inactive”.

Take `CC[C@H](C)[C@H]1O[C@]2(C=C[C@@H]1C)C[C@@H]1C[C@@H](C/C=C(\C)[C@@H](O[C@H]3C[C@H](OC)[C@@H](O[C@H]4C[C@H](OC)[C@@H](O)[C@H](C)O4)[C@H](C)O3)[C@@H](C)/C=C/C=C3\CO[C@@H]4[C@H](O)C(C)=C[C@@H](C(=O)O1)[C@]34O)O2` (tested in a mixture with another compound): the half-maximal activity concentration (AC50) is 0.05 µM (active). With `COP(=S)(OC)Oc1ccc(SC)c(C)c1`, the result was inactive. Turning to `O=S1OCC2C(CO1)C1(Cl)C(Cl)=C(Cl)C2(Cl)C1(Cl)Cl` (centres undefined), the concentration at half-maximal activity (AC50) is 0.177 µM (active) and the outcome was inactive.

Take `CC(C)OC(=O)Nc1cccc(Cl)c1`: the concentration at half-maximal activity (AC50) was 20 µM (active). As to `CCC(C)(C)C(=O)OC1=C(c2ccc(Cl)cc2Cl)C(=O)OC12CCCCC2`, the call was inactive. In the case of `ClC1C(Cl)C(Cl)C(Cl)C(Cl)C1Cl` (centres undefined), the AC50 is 1.1 µM (active). Same read-out and setting: then `CC1(C)C(C=C(Cl)Cl)C1C(=O)OC(C#N)c1ccc(F)c(Oc2ccccc2)c1` (centres undefined), with 66.4 nM (active) and 796 nM (active). With `CCC(C)Nc1c([N+](=O)[O-])cc(C(C)(C)C)cc1[N+](=O)[O-]` (centres undefined), the result was inactive.

Regarding `CNC(=O)CSP(=S)(OC)OC`, the call was inactive. The same measure, in the same setting: then `CC(C)N(C(=O)COc1nnc(C(F)(F)F)s1)c1ccc(F)cc1`, with “inactive”; and `O=C1c2ccccc2C(=O)N1SC(Cl)(Cl)Cl`, with “inactive”; and `N#Cc1c(Cl)c(Cl)c(Cl)c(C#N)c1Cl`, with “inactive”. Still for that read-out and setting: then `CCCN(CCOc1c(Cl)cc(Cl)cc1Cl)C(=O)n1ccnc1`, with “inactive”; and `Oc1cc(Cl)ccc1Oc1ccc(Cl)cc1Cl`, with “inactive”. As to `Oc1ccc(Cl)cc1Cc1ccccc1`, the half-maximal activity concentration (AC50) is 8.31 µM (active).

The values above are taken from PubChem BioAssay (EPA / NIEHS).
